Bioassay records (PubChem)
TDP1 cell noCPT: qHTS for Inhibitors of human tyrosyl-DNA phosphodiesterase 1 (TDP1): qHTS in cells in absence of CPT; DT40 Tdp1-/- hTDP1 cells, no CPT, ATP luminescence, 48 h; actives 15% (n = 420,000); Potency, µM (doses to about 46.2 µM), actives largely listed as inhibitors; AID 686978, 2013; further: nearly all actives have a fitted effect of over 55% in size
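Chicken DT40 Tdp1-/- cells complemented with human TDP1, screened without camptothecin (DMSO vehicle only), 400 cells/well. Compounds pin-transferred, cells incubated at 37 °C for at least 48 hr. Growth read as ATP-dependent luminescence (CellTiter-Glo, 30 min at RT).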
ClpP mod: qHTS Assay for Activators of ClpP; AID 651965, 2013; Potency, µM (top dose mostly 57.5 µM); actives 1.9% (n = 340,000); purified B. subtilis ClpP, FRET peptide cleavage, 20 min; ATP-dependent Clp protease proteolytic subunit (Bacillus subtilis (strain 168)), P80244; active means well fitted falling curve with a large enough effect; inconclusive means small, poorly fitted or top-dose-only effect; inactive means no such curve, though single readings can be large or run the other way; further: the source files actives as falling curves though it sought activators and does not explain the sign; nearly all actives have a fitted effect of over 65% in size
Target sequence (P80244 whole entry, looked up): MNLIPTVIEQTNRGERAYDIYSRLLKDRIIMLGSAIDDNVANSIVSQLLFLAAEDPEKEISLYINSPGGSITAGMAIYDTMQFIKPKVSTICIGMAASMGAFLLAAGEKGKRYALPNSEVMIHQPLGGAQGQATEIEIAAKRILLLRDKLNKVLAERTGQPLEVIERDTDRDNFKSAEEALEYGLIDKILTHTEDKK
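Buffer: 100 mM Tris/HCl pH8, 100 mM KCl, 0.05% low protease BSA, 2.5% glycerol, 0.01% Tween-20. ClpP 10 microg/mL final; 20 min RT; delta FRET normalized to ADEP and DMSO controls.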
D3 ag: D3 dopamine receptor (human) agonism; actives 0.58% (n = 410,000); max activation, %; D3R DiscoveRx beta-arrestin cells, luminescence, 90 min; P35462; in the data active means max activation above about 30%
Target sequence (P35462 whole entry, looked up): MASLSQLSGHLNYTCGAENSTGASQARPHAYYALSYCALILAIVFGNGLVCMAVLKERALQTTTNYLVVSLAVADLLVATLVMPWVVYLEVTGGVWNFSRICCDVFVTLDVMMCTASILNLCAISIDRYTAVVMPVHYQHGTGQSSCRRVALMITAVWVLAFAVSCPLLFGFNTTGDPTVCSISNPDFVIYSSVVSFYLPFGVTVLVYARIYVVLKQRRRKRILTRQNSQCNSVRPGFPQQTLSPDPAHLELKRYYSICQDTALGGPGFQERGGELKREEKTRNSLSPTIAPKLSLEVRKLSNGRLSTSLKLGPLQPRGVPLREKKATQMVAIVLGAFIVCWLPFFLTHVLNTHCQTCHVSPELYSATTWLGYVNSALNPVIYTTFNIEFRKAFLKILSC
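Cells at 1500/well, incubated overnight, then treated with pinned compounds (dopamine as control) for 90 min at 37 degrees C. DiscoveRx reagent added for 30 - 60 minutes at room temperature; luminescence read.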
IL-1B inflam inh: inhibitors of inflammasome signaling (IL-1 beta secretion) | THP-1 LPS/ATP IL-1B secretion, AlphaLISA, 16 h; stronger effect = lower value | activity change, % at 57.5 µM | actives 4.7% (n = 360,000) | AID 743279; in the data active means activity change below about -50%; inconclusive means mostly about -30% to -49%
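Secreted IL-1B measured by AlphaLISA bead assay after 16 h compound exposure of THP-1 cells; compounds (final up to 57.5 uM) added 1 h before LPS (250 ng/mL) and ATP (1.25 mM) stimulation; lower signal means less secretion.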
DRD3 antagonist: blocks the human D3 dopamine receptor | P35462 | D3R cells, DiscoveRx beta-arrestin luminescence, antagonist mode; stronger effect = lower value | max response, negative = inhibition, % | actives 2.5% (n = 360,000) | AID 652054; in the data active means max response below about -50%; inconclusive means no clear call, values can overlap the other calls
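Cells plated overnight at 1500 cells/well, then exposed to library compounds with dopamine controls for 90 minutes at 37 degrees C. DiscoveRx reagent added for 30–60 minutes at room temperature; luminescence read, quantitative HTS format.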
DT40 TDP1 CPT: growth inhibition of DT40 Tdp1-/-;hTDP1 cells with camptothecin (screen for TDP1 inhibitors); chicken DT40 Tdp1-/-;hTDP1 cells + 20 nM CPT, ATP luminescence, 48 h; Potency, µM (series often up to 46.2 µM), most hits filed as inhibitors; actives 12% (n = 420,000); further: nearly all actives have a fitted effect of over 55% in size
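Cell growth measured by CellTiter-Glo luminescence after a minimum 48 h, 37 C compound exposure with 20 nM CPT in Tdp1-knockout DT40 cells stably expressing hTDP1, seeded 400/well; qHTS titration format.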
Hits are given with their value; n = inactive; u = inconclusive; x = not tested or not shown; [ ] = remark or other dose. Only some compounds are listed: those with a hit (about 21% of all), similar ones and a draw of the others. Unless noted, the call rests on the fitted dose curve; in most records, active means well fitted inhibition curve with a large enough effect; inconclusive means small, poorly fitted or top-dose-only effect; inactive means flat fitted curve, though single readings scatter.

SMILES	TDP1 cell noCPT	ClpP mod	D3 ag	IL-1B inflam inh	DRD3 antagonist	DT40 TDP1 CPT
CC(Oc1ccc(Cl)cc1Cl)c1ccnc2nc(N3CCOCC3)nn12 (configuration not stated)	18.4µM	x	n	-51.6	n	u
CC(SCc1ccc(C(=O)O)o1)c1ccc(C(=O)O)o1 (configuration not stated)	n	n	n	n	n	n
O=C(COC(=O)c1ccc(S(=O)(=O)N2CCOCC2)cc1)NCc1cccs1	n	x	n	n	n	n
CN1CCN(C(CNC(=O)C(=O)NC2CCCC2)c2ccc(F)cc2)CC1 (configuration not stated)	n	n	n	n	n	n
Cc1ccc(-c2nc3c(C)cc(Br)cn3c2Cc2cccc(F)c2)cc1	u	n	n	n	-57.3	u
CCOC(=O)COc1ccc(CC)cc1C(=O)c1ccn2nc(-c3ccc(Cl)cc3)cc2n1	21µM	n	n	x	x	21µM
COC(=O)c1c(-c2cccc3ccccc23)csc1NC(=O)Cc1ccc(OC)c(OC)c1	11.6µM	n	n	u	n	25.9µM
COc1ccc(S(=O)(=O)N2CCCCC2)cc1NCC(=O)Nc1ccc(C)cc1	9.2µM	x	n	n	n	16µM
CCCNC(=O)c1cc2c3ccccc3n(C)c2s1	n	u	n	n	n	n
Cc1cccc(C(=O)N(Cc2nc3ccccc3c(=O)[nH]2)C2CCCC2)c1	25.9µM	x	n	n	n	u
CCc1nnc(NC(=O)c2ccc(S(=O)(=O)N(CC(C)C)CC(C)C)cc2)o1	18µM	n	n	n	-107	21µM
COc1ccccc1-n1cnc(N)c1C(=O)c1ccccc1	8.2µM	n	n	n	n	9.2µM
O=C(COC(=O)CNC(=O)c1ccccc1)NCc1ccc2c(c1)OCO2	n	n	n	n	n	n
O=C(c1ccc(CNS(=O)(=O)c2ccccc2)cc1)N1CCN(c2ccccn2)CC1	u	n	n	n	n	u
Cc1c(C(=O)N2CCCCCC2)c(S(=O)(=O)Nc2ccc(F)cc2)c(C)n1C	n	n	n	n	n	n
COc1ccc2c(c1)C1=NN(/C(C)=C\C(C)=O)C(c3ccccc3)C1CC2 (configuration not stated)	u	n	n	n	n	18µM
CC1CCCCN1C(=O)CSc1nc2c(c(=O)n(C)c(=O)n2C)n1C (configuration not stated)	n	x	n	n	n	n
Cc1cc2cc(CCNC(=O)c3ccc(S(=O)(=O)N4CCCC4)cc3)c(=O)[nH]c2cc1C	20.6µM	n	n	n	n	18.4µM
Cc1cc2oc(C(=O)N(Cc3ccc(N(C)C)cc3)CC3CCCO3)c(C)c2cc1Cl (configuration not stated)	18.4µM	n	n	x	x	u
COc1ccc([C@H]2C[C@H](O)[C@@H](n3cc(-c4ccc(F)cc4)nn3)CN2C(=O)c2cccs2)cc1	u	n	71.0	n	n	u
CC[C@H](C)[C@H]1CNC(=S)N1CC1CCN(CCC(C)(C)C)CC1	n	n	n	n	n	n
O=C(CCC(=O)NC1CCCCC1)N/N=C/c1ccncc1	n	n	n	n	n	n
CC(=O)N1CCN(c2nc3c(C)ccc(Cl)c3s2)CC1	u	n	n	x	x	n
O=S1(=O)c2ccc(Br)cc2N2CC[C@H](C2)N1Cc1ccc(Cl)cc1	1.64µM	n	n	n	n	1.3µM
Cc1ccc(/C=C/C(=O)N2CCCC(C)C2)cc1 (configuration not stated)	u	n	n	n	n	n
SMILES	TDP1 cell noCPT	ClpP mod	D3 ag	IL-1B inflam inh	DRD3 antagonist	DT40 TDP1 CPT
CCN1CCN(CC(=O)Nc2ccc(S(=O)(=O)N3C(C)CCCC3C)cc2)CC1 (configuration not stated)	u	x	n	n	n	n
COc1ccc(C(=O)c2c(N)sc3c2CCN(C(=O)OC(C)(C)C)C3)cc1	n	x	n	x	n	14.6µM
O=S(=O)(c1ccccc1)N1CCC2(CCN(Cc3nccs3)CC2)CC1	n	x	x	x	x	n
O=C(Nc1ccccc1F)c1cc(S(=O)(=O)N2CCOCC2)cs1	n	n	n	n	n	n
Cc1ccc(NCCC(=O)c2cccc([N+](=O)[O-])c2)c(C)c1	10.3µM	n	n	n	n	8.2µM
COc1ccc(NC(=O)N2CC3(CCN(C(=O)c4csnn4)CC3)C2)cc1	n	x	x	x	x	n
Cc1cccc(CC(C)NC(=O)c2cc(COc3ccc(C)c(C)c3)on2)n1 (configuration not stated)	20.6µM	n	n	u	u	20.6µM
O=C(COC(=O)c1ccc(Cl)nc1)NNC(=O)c1ccc(Cl)cc1	n	x	n	n	n	n
COC(=O)c1cc(OC)c(OC)cc1NCC(=O)Nc1cccc(C(F)(F)F)c1	u	u	n	n	n	n
N#Cc1cn(-c2ccccc2)nc1-c1cc2ccccc2oc1=O	16.4µM	31.6µM	n	n	u	u
COc1ccc(S(=O)(=O)N2CCCCCC2)cc1N(C)S(=O)(=O)c1ccc(C)cc1	13µM	n	n	n	n	u
COc1cc(C(=O)Nc2sc3c(c2C(N)=O)CCC(C)C3)cc(OC)c1OC (configuration not stated)	n	n	n	x	x	u
C/C=C/C1=CC(=O)C[C@H](c2ccc(OC)c(OC)c2)C1	u	n	n	-97	n	u
O=C(OCc1nnc(-c2ccccc2)o1)c1cn(-c2ccccc2)nc1-c1ccccc1	u	10µM	n	n	n	u
COc1ccc(CNC(=O)c2cc(C3CC3)nc3c2cnn3C(C)C)cc1OC	n	n	n	n	n	u
O=C(CSc1nc(C2CC2)nc2ccccc12)Nc1ccccc1	u	x	n	-61	n	n
COc1ccccc1C1CN(CC(=O)N2CCC(N3CCOCC3)CC2)Cc2ccccc2O1 (configuration not stated)	n	x	x	x	x	n[9.04 µM]
CC(C)OCCCNC(=O)c1cc(S(=O)(=O)N2CCc3ccccc32)cn1C	n	n	n	n	n	n
Cc1ccc2nc(N)nnc2c1	0.517µM	n	n	n	n	u
CCOC1=C2CN(S(=O)(=O)c3ccc(C)cc3)CC[C@@H]2N(S(=O)(=O)c2ccc(C)cc2)[C@H](c2ccccc2)C1	n	n	n	n	n	u
CCc1nc(NC(C)(C)C)c2cnn(-c3ccccc3)c2n1	18µM	x	n	n	n	u
COc1ccccc1N1CCN(C(=O)Nc2cccc(C)c2)CC1	u	n	n	n	n	n
O=C(/C=C/c1ccco1)NC(=S)Nc1ccc(C(=O)O)cc1	n	x	n	n	n	n
C/C(=N\NC(=O)OC(C)(C)C)c1ccccc1Br	n	x	n	n	n	n
COc1ccc(OC)c(C2=C/C(=C/c3ccccn3)C(=O)O2)c1	n	x	n	n	n	n
O=C(NCCCN1CCOCC1)c1ccc(Sc2ccc(F)cc2)c([N+](=O)[O-])c1	16µM	n	n	n	n	u
